# Source: PubChem BioAssay AID588591 (National Center for Advancing Translational Sciences (NCATS), 2011)
# Among all 390,000 compounds or so, about 4,700 (1.2%) were called active. Not shown: some 4% with an inconclusive outcome. Many of the other results were omitted from the sample, so actives are more common in it than they were. A number with no mark means an inactive call. The call rests on the fitted dose curve; in most records, active means well fitted inhibition curve with a large enough effect; inconclusive means small, poorly fitted or top-dose-only effect, or another doubt; inactive means no such curve, though single readings can be large or run the other way.
# Molecular target: DNA polymerase eta (Homo sapiens) (UniProt Q9Y253)
# Assay: qHTS for Inhibitors of Polymerase Eta
# Details: recombinant Pol eta, fluorescent DNA replication assay; series mostly up to 114 µM; activity change, negative = inhibition: at the top concentration
# Description: The Y-family of DNA polymerases, such as Pol eta, are specifically involved in DNA repair. Pol eta copies undamaged DNA with a lower fidelity than other DNA-directed polymerases. However, it accurately replicates UV-damaged DNA; when thymine dimers are present, this polymerase inserts the complementary nucleotides in the newly synthesized DNA, thereby bypassing the lesion and suppressing the mutagenic effect of UV-induced DNA damage. […] Thus, while pol eta's (and most likely iota's) normal function is to protect humans against the deleterious consequences of DNA damage, under certain conditions they can have deleterious effects on human health. As a consequence, we propose to utilize a high throughput replication assay to identify small molecule inhibitors of pol eta. In a collaboration between the National Institute of Child Health & Human Development (NICHD) and NIH Chemical Genomics Center, a high-throughput, fluorescent screen was developed to screen the NIH Molecular Libraries Small Molecule Repository (MLSMR). This screen is used to identify inhibitors of pol eta. NIH Chemical Genomics Center [NCGC] NIH Molecular Libraries Probe Centers Network [MLPCN] MLPCN Grant: MH090825 Assay Submitter (PI): Roger Woodgate, NICHD)
# Three microliters of reagents (buffer in column 3 and 4 as negative control and 10 nM Pol eta in columns 1, 2, and 5-48) were dispensed into a 1,536-well black solid-bottomed plate. Compounds (23 nL) were transferred via Kalypsys pin tool equipped with 1536-pin array. The plates were then incubated for 15 min at room temperature, and 1 µL substrate (50 nM final concentration) was added to start the reaction and kinetically read twice at 0 min and 10 min on the Viewlux reader
# On the % scale 0 is the no-effect control and ±100 the full control effect; potency means the concentration at half of the fitted maximal effect.
# Sequence of DNA polymerase eta (Homo sapiens) (Q9Y253 whole entry, looked up): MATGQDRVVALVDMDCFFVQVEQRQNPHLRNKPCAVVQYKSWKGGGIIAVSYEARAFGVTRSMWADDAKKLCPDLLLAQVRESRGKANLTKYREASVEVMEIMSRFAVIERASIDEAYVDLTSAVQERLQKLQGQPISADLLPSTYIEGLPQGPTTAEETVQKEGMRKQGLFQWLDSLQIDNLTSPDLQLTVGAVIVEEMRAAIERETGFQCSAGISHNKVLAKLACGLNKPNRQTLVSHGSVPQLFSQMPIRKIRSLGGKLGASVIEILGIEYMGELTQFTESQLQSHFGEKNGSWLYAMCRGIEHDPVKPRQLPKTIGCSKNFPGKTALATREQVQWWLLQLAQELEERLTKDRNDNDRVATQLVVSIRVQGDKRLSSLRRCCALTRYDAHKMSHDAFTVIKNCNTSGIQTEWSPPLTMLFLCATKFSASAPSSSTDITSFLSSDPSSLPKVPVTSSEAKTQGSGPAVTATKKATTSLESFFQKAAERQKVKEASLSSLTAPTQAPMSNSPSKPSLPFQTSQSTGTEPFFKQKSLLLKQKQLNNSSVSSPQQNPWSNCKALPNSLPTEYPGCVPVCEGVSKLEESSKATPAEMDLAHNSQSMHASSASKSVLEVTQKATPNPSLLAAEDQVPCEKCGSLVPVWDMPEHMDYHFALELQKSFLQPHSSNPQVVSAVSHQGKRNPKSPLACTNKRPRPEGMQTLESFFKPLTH
SMILES,Potency,"activity change, negative = inhibition [%]"
COC1=C/C(=C/c2c(N)n3nc(CC(=O)N4CCOCC4)sc3nc2=O)C=CC1=O,44.7 µM (active),
O=C(NCc1ccccc1)c1cc(-c2cccc(Cl)c2)on1,,1.32
Cc1ccccc1CNC(=O)CSc1nnc(C)c2c(C)n(-c3ccccc3)nc12,,-14
COc1ccccc1CNC(=O)CCCCn1c(=O)c2ccccc2n(CC(=O)Nc2cc(Cl)ccc2C)c1=O,,8.51
Cc1c(Cl)cnc(NC(=O)COC(=O)c2ccc(S(=O)(=O)NCc3ccco3)cc2)c1Cl,,-20.6
Cc1cccc(NC(=O)C2CCN(C(=O)NC3CCCCC3)CC2)c1,,-5.25
CCOc1ccc(Nc2oc(/C=C/c3ccc(F)cc3)nc2C#N)cc1,,-9.97
COc1ccc(CC(=O)Nc2ccc(-c3nc4ccccc4s3)c(C)c2)cc1,,-9.77
CCc1nn(CC(=O)N2CCN(CC)CC2)c(=O)c2cccn12,,-4.37
CCOC(=O)c1ccc(N2C(=O)c3n[nH]c(-c4ccco4)c3C2c2ccc(O)cc2)cc1 (stereo not given),,4.53
Cc1ccc(NC(=O)CSc2nnc3[nH]c(=O)cc(C)n23)cc1Cl,,16.8
Cc1cccc(NC(=O)CSc2nc(-c3ccco3)cc(C(F)(F)F)n2)c1C,,1.4
COc1ccc(OCC(=O)Nc2cccc(C(=O)OCc3cc(=O)n4nc(C)sc4n3)c2)cc1,,-20.5
O=C(O)c1cccc2c1C(=O)N(C1CCCC1)C2,,2.85
O=C(O)c1ccc(COc2c(F)c(F)cc(F)c2F)o1,44.7 µM (active),
COc1ccc(CNc2nc(-c3ccc(Cl)cc3)nn2C(=O)c2ccccc2)cc1,,-13.5
COc1cc(C(=O)NCCc2csc3nc(-c4ccccc4C)nn23)cc(OC)c1OC,,-18.8
COc1ccc(OC)c2sc(N3CCN(C(=O)C4COc5ccccc5O4)CC3)nc12 (stereo not given),,-5.77
CCS(=O)(=O)C1=NSC2=NC(=O)/C(=C\c3ccc(OS(=O)(=O)c4ccccc4)cc3)C(=N)N21,20 µM (active),
CCc1ccc(S(=O)(=O)c2nnn3c2nc(NCc2ccccc2OC)c2cc(Cl)ccc23)cc1,,-17.6
Cc1cc(C)cc(NC(=O)CSc2oc(-c3ccccc3)nc2S(=O)(=O)c2ccc(Cl)cc2)c1,,-12.3
CN(Cc1ccccc1)C(=O)c1cn(C)c2ccc(S(=O)(=O)N3CCCCC3)cc2c1=O,,-6.85
COc1ccc(C)cc1N(C)C(=O)c1c(C)oc2ncnc(N3CCOCC3)c12,,1.72
Cn1ccc(=Nc2ccc(NC(=O)c3ccc(N=c4ccn(C)c5ccc([N+](=O)[O-])cc45)cc3)cc2)cc1,5.62 µM (active),

SMILES,Potency,"activity change, negative = inhibition [%]"
Cc1ccc(S(=O)(=O)/N=C2\C=C(NS(=O)(=O)c3ccc(C)cc3)C(=O)c3ccccc32)cc1,79.4 µM (active),
O=C(NCc1ccco1)c1sc2cccc(F)c2c1Cl,,-2.34
COc1cc2nc(SCc3ccc(F)cc3)n3nc(CCn4c(C)nc5ccccc54)nc3c2cc1OC,,-8.04
CC1CCN(c2ccc(S(=O)(=O)Nc3cc(C(=O)O)cc(C(=O)O)c3)cc2[N+](=O)[O-])CC1,22.4 µM (active),
O=C(/C=C/c1ccc([N+](=O)[O-])o1)NNC(=O)c1ccc(F)cc1,79.4 µM (active),
CCOc1cccc(CNC(=O)c2ccc(N3CCCC3)c(NC(=O)Nc3ccccc3CC)c2)c1,,-10.1
Cc1c2cnn(-c3ccccc3)c(=O)c2c(C)n1C(C)C(=O)Nc1ccc(Br)cc1F (stereo not given),,0.659
O=C(CSc1nc2ccccc2c(=O)[nH]1)Nc1nc(-c2ccc(Br)cc2)cs1,5.01 µM (active),
CCC(=O)N1CCc2cc(S(=O)(=O)NC(Cc3ccccc3)C(=O)NCc3ccc(C)cc3)ccc21 (stereo not given),,-8.28
COc1ccc(Cl)cc1NC(=O)CSc1nc2ccccc2c2nc(-c3ccccc3)nn12,,-14.6
CC(=O)Nc1cccc(NC(=O)CSc2nccn2Cc2ccc3c(c2)OCO3)c1,,-7.09
CCOC(=O)C1Nc2ccc(C(F)(F)F)cc2C2C=CCC12 (stereo not given),79.4 µM (active),
O=C(COc1ccc(Cl)cc1)N(Cc1ccco1)Cc1ccco1,,-27.7
O=C1CSC(=S)N1/N=C/c1ccc(O)c([N+](=O)[O-])c1,6.31 µM (active),
O=C(CSc1nc2nccnc2c(=O)n1CCc1c[nH]c2ccccc12)Nc1ccccc1F,,-13.3
CC1CN(C(=O)N2CCC(C(=O)NCc3cccs3)CC2)c2ccccc2O1 (stereo not given),,-18.7
O=C(CCc1cn(Cc2ccc(F)cc2)c2ccccc12)NC1CCCCC1,,-15.2
CCN(C(=O)COC(=O)/C=C/c1nc2ccccc2s1)C1CCS(=O)(=O)C1 (stereo not given),,-11.5
Cc1cccc(Nc2nc(C)nc(N)c2S(=O)(=O)c2ccccc2)c1,,-6.89
COc1ccc(-c2cc(NCc3ccc(F)cc3)n3cnnc3n2)cc1,,-10.6
CSc1nnc(SCc2nc3sc(C(=O)O)c(C)c3c(=O)[nH]2)s1,3.16 µM (active),
Cc1ccc(-c2cc(C(=O)NN)n[nH]2)o1,,0.265
CCOc1cc(C2C(C(=O)OC)=C(C)NC3=C2C(=O)c2ccccc23)ccc1O (stereo not given),,-0.263
Cc1ccc2nc3c(cc(C(=O)NC4CCCCC4)c(=N)n3C(C)C)c(=O)n2c1,,-13.7

SMILES,Potency,"activity change, negative = inhibition [%]"
CCc1nc2cccnc2n1-c1ccc(C(=O)O)cc1,20 µM (active),
CC(NC(=O)CCc1cn(Cc2ccccc2Cl)c2ccccc12)c1ccccc1 (stereo not given),,-19.7
CCOC(=O)C1CCN(C(c2ccc(F)cc2)c2sc3nc(-c4ccco4)nn3c2O)CC1 (stereo not given),,-3.38
Cc1sc(C2C(C#N)=C(N)N(c3cccc(Cl)c3)C3=C2C(=O)CCC3)cc1CN1CCOCC1 (stereo not given),,-8.01
CCOc1ccc(Nc2nc(Cc3nnc(SCC(=O)NC4CCCC4)n3C)cs2)cc1,,-2.6
O=C(OCC(=O)c1cccs1)c1ccc([N+](=O)[O-])o1,,-2.33
COc1ccccc1N1CCN(CCCNC(=O)c2cnn(-c3ccccc3Cl)c2C2CCN(C(=O)OC(C)(C)C)CC2)CC1,,-19.7
CC1CCN(C(=O)CCc2nnc3ccc(NCc4ccco4)nn23)CC1,,0.0463
CCOc1ccccc1/C=c1\sc2nc(-c3ccco3)nn2c1=O,7.94 µM (active),
Cc1ccc(C)c(CNC(=O)c2cc3ccccn3n2)c1,,-8.38
Cc1ccc(Cn2c(C)nc3c(c2=O)c2nc4ccccc4nc2n3Cc2ccco2)cc1,22.4 µM (active),
COc1ccc2cc(-c3nc(Cl)c4c5c(sc4n3)CC(C)CC5)c(=O)oc2c1 (stereo not given),,-7.52
CCCN(CCC)CCCNC(=O)Cn1cc2c(n1)-c1c(oc(C(=O)N3CCCC3)c1C)CC2,,-14.2
Cc1nc2nc(SCC(=O)NCc3ccco3)nn2c(C)c1Cc1ccccc1,44.7 µM (active),
Cc1ccc(CN(C(=O)c2ccccc2[N+](=O)[O-])c2ccccn2)cc1,,-1.04
COCCNC(=O)CSc1c(C)cnc2c1c(=O)n(C)c(=O)n2C,,-26.6
CCNC(=O)c1sccc1-n1cccc1,,-13.4
COc1cccc(N2CC(NC(=O)/C=C\c3ccccc3)CC2=O)c1 (stereo not given),,-8.81
COc1ccc(Nc2ncc3c(n2)CCN(C(=O)OC(C)(C)C)C3)cc1,,-17.4
O=C1CC(c2nnc(Cc3ccc(Cl)cc3)o2)CN1c1ccccc1 (stereo not given),,-16.8
COC(=O)c1ccc(-c2nc3cc(NC(C)=O)ccc3o2)cc1,,0.0029
CCOC(=O)c1ccc(NC(=O)c2csc3c2CCCCC3)cc1,,-10.6
O=C(c1ccc(NS(=O)(=O)c2ccc3[nH]c(=O)[nH]c3c2)cc1)N1CCCCC1,,7.85
CCOc1ccc(CCNC(=O)CN(c2ccc(C)cc2)S(=O)(=O)N(C)C)cc1OCC,,-20.3

SMILES,Potency,"activity change, negative = inhibition [%]"
Cc1ccc2c(c1)-c1c(cnn1CC(=O)Nc1ccccc1C#N)CO2,,-20.4
Cc1c(C(=O)N2CCCC2)oc2c1-c1nn(CC(=O)NCc3ccc(OC(C)C)cc3)cc1CC2,,-18.6
O=C(CCc1ccccc1)NCCc1cccs1,,-16.9
NC(=O)c1c(NC(=O)CSc2nnc(-c3ccco3)n2N)sc2c1CCCC2,12.6 µM (active),
CN1c2ccc(Cl)cc2-c2nc(SCC(=O)Nc3cc(F)ccc3F)ncc2S1(=O)=O,,3.16
COc1cccc(Cn2c(CNS(=O)(=O)c3ccc(Cl)s3)nc3cccnc32)c1,,-21.5
CC1CCN(c2ccc(C(=O)Nc3nnc(C4CC4)s3)cc2[N+](=O)[O-])CC1,,-2.8
Cc1noc(C)c1NC(=O)Nc1ccc2c(c1)C(=O)N([C@H](C)CO)C[C@H](C)[C@@H](CN(C)C(=O)Nc1ccc(C(F)(F)F)cc1)O2,,-7.85
COc1ccc(CCNc2nc3c(-c4cccc(F)c4)nnn3c3ccccc23)cc1OC,,-6.17
COc1ccccc1CNC(=O)c1ccc(NC(=O)N2CC(C)Sc3ccccc32)cc1 (stereo not given),,-13.9
COCCNC(=O)Nc1ccc2nc(-c3ccco3)c(-c3ccco3)nc2c1,2.82 µM (active),
Cc1nc2nc(SCC(=O)N(Cc3ccccc3)C(C)C)nn2c(C)c1Cc1ccccc1Cl,,-23.9
Nc1ccc2c(c1)C(=Cc1cccnc1)c1ccccc1-2,,-16
CCOc1ccccc1NC(=O)Cc1cccs1,44.7 µM (active),
Fc1ccccc1Oc1ncnc2c1oc1ccccc12,,-14.1
CC(C)CCNC(=O)CSc1nc2ccccc2nc1Cc1ccc(Cl)cc1,,-7.28
Cc1nnc(SC(C)C(=O)Nc2ccc(S(=O)(=O)NC3CCCCC3)cc2)s1 (stereo not given),,-4.71
COc1ccc(S(=O)(=O)NCc2cccn2Cc2cccc(C)c2)cc1Cl,,-14.1
Cc1ccc(C(=O)N/C(=C\c2ccco2)C(=O)N2CCSCC2)cc1C,,-7.95
N#CCC(=O)N/N=C/c1ccc(SCC(=O)Nc2ccccc2)o1,,-11.6
COC(=O)c1cnn2c(C(F)(F)F)cc(-c3ccco3)nc12,20 µM (active),
CCc1ccc(NC(=O)CN2C(=O)CCSc3ccc(S(=O)(=O)N4CCCC4)cc32)cc1,,-14.4
O=C(CC1Oc2ccc(Cl)cc2NC1=O)NCc1ccccc1 (stereo not given),,8.21
